SMILES strings stand for the structures. “And” between values parts separate entries of the source, which are not always exact repeats. Equal values may be shown once. A structure can be active in one record and inactive in another. The source made the active and inactive calls. How the source made its calls: active means hit-call score of the fitted dose curve at least 0.9, where 1 is the maximum; inactive means score below 0.9.

Read-out in experiment [1]: Interferon-gamma inducible Protein 10 (IP10), CXCL10 (gene 3627)
The experiment is described as follows: BSK_hDFCGF_IP10: BioMAP Diversity Plus: hDFCGF Assay for Interferon-gamma inducible Protein 10 (IP10) Biomarker Activity (AID 2283053). The settings on record: primary human foreskin fibroblasts; actives raise or lower the signal. A digest of the protocol:
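Human foreskin fibroblast primary cells (hDFCGF system) were dosed with chemical and assayed at 24 h; IP-10 measured by ELISA. Activity fitted bidirectionally relative to DMSO negative control as baseline.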

Read-out in experiment [2]: Urokinase-type plasminogen activator receptor (uPAR), PLAUR (gene 5329)
The experiment in a line: BSK_CASM3C_uPAR: BioMAP Diversity Plus: CASM3C Assay for Urokinase-type plasminogen activator receptor (uPAR) Biomarker Activity (AID 2283054).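 Further: cell-surface uPAR protein level quantified by ELISA.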 Conditions: primary human coronary artery smooth muscle cells; actives raise or lower the signal.

Read-out in experiment [3]: Vascular cell adhesion molecule 1 (VCAM1), VCAM1 (gene 7412)
The experiment is described as follows: BSK_CASM3C_VCAM1: BioMAP Diversity Plus: CASM3C Assay for Vascular cell adhesion molecule 1 (VCAM1) Biomarker Activity (AID 2283055).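 Further: VCAM-1 protein level quantified by ELISA on the cells.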 Conditions: primary human coronary artery smooth muscle cells; actives raise or lower the signal.

Read-out in experiment [4]: Collagen III, COL3A1 (gene 1281)
The experiment is described as follows: BSK_hDFCGF_CollagenIII: BioMAP Diversity Plus: hDFCGF Assay for Collagen III Biomarker Activity (AID 2283056). The settings on record: primary human foreskin fibroblasts; actives raise or lower the signal. An outline of the steps:
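hDFCGF primary human dermal fibroblasts; 24 h chemical exposure; collagen III by ELISA; bidirectional curve fit vs DMSO baseline (gain or loss of signal).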

Read-out in experiment [5]: Interleukin-8 (IL8), CXCL8 (gene 3576)
The experiment in a line: BSK_hDFCGF_IL8: BioMAP Diversity Plus: hDFCGF Assay for Interleukin-8 (IL8) Biomarker Activity (AID 2283058). The settings on record: primary human foreskin fibroblasts; actives raise or lower the signal. A digest of the protocol: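 ELISA read-out of IL-8 from primary human foreskin fibroblast cultures taken 24 h after dosing; values are bidirectional fits relative to DMSO vehicle.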

Experiment [6] is described as follows: BSK_hDFCGF_Proliferation: Cell Proliferation Assessment in the BioMAP Diversity Plus: hDFCGF Assay (AID 2283059).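 Further: curves fitted for both rise and fall of signal versus DMSO baseline.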 The settings on record: primary human foreskin fibroblasts. A digest of the protocol: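 Primary human foreskin fibroblasts, sub-confluent; […]; 10% TCA fix, 0.1% SRB stain, A560 total protein. Gain/loss fitted bidirectionally vs DMSO control.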

Read-out in experiment [7]: Macrophage colony-stimulating factor (MCSF), CSF1 (gene 1435)
The experiment is described as follows: BSK_hDFCGF_MCSF: BioMAP Diversity Plus: hDFCGF Assay for Macrophage colony-stimulating factor (MCSF) Biomarker Activity (AID 2283060). The settings on record: primary human foreskin fibroblasts; actives raise or lower the signal. A digest of the protocol: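 ELISA read-out of M-CSF in human dermal foreskin fibroblast cultures, 24 h after chemical dosing; gain or loss of signal fitted bidirectionally relative to DMSO baseline.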

Experiment [8] in a line: BSK_hDFCGF_SRB: Viability Assessment in the BioMAP Diversity Plus: hDFCGF Assay (AID 2283061).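 Further: cells exposed to compound for 24 h before the read.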 The settings on record: primary human foreskin fibroblasts. A digest of the protocol: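 Primary human foreskin fibroblasts; 24 h post-dose; fixed 10% TCA, stained 0.1% SRB, A560 read; total protein as overt cytotoxicity measure; curves fit bidirectionally vs DMSO control.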
Read-out in experiment [9]: TIMP metallopeptidase inhibitor 1 (TIMP1), TIMP1 (gene 7076)
The experiment in a line: BSK_hDFCGF_TIMP1: BioMAP Diversity Plus: hDFCGF Assay for TIMP metallopeptidase inhibitor 1 (TIMP1) Biomarker Activity (AID 2283062). Conditions: primary human foreskin fibroblasts; actives raise or lower the signal. A digest of the protocol:
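ELISA readout of TIMP-1 from human dermal foreskin fibroblast cultures 24 h post-dosing. Curves were fitted in both directions against DMSO baseline, with SRB total-protein staining in parallel cultures as a cytotoxicity check.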

Read-out in experiment [10]: Epidermal growth factor receptor (EGFR), EGFR (gene 1956)
The experiment is described as follows: BSK_hDFCGF_EGFR: BioMAP Diversity Plus: hDFCGF Assay for Epidermal growth factor receptor (EGFR) Biomarker Activity (AID 2283057). Conditions: primary human foreskin fibroblasts; actives raise or lower the signal. An outline of the steps: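 Primary human foreskin fibroblasts were exposed to compound for 24 h, after which cell-surface EGFR was quantified by ELISA. Activity was fitted bidirectionally against the DMSO negative control as baseline.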

Regarding `C[C@](N)(Cc1ccc(O)c(O)c1)C(=O)O`, the concentration at half-maximal activity (AC50) is 23.2 µM (active) in [1], 12.5 µM (active) in experiment [6] and 26.6 µM (active) in [7]. Also, the outcome in experiment [2], in experiment [3], in experiment [4], in [5], in [8] and in experiment [9] was inactive.

With `CCc1cc(SCc2sc(-c3ccc(C(F)(F)F)cc3)nc2CN2CCN(c3ccc(OC)cc3)CC2)ccc1OCC(=O)O`, the AC50 in experiment [1] was 2.18 µM (active); in experiment [2], 15.3 µM (active); in experiment [3] it was 33 µM (active); in experiment [4], 3.97 µM (active); in experiment [5] it was 5.15 µM (active); in experiment [6] it was 1.68 µM (active). In addition, the concentration at half-maximal activity (AC50) in experiment [7] is 3.28 µM (active); in experiment [8], 2 µM (active); in experiment [9] it was 2.53 µM (active).

For `Fc1ccccc1[C@@H](F)COC1CCC(Nc2ncnc3[nH]ncc23)CC1` (stereo partly drawn), the result in [1], in experiment [4], in [5], in [7], in experiment [8] and in experiment [9] was inactive. The concentration at half-maximal activity (AC50) was 9.15 µM (active) in [2], 7.56 µM (active) in experiment [3] and 10.3 µM (active) in experiment [6].

With `CC(C)=CCCC(C)=CC=O`, the result in experiment [2], in [3], in experiment [4], in experiment [10], in experiment [5] and in experiment [7] was inactive. The result in experiment [8] and in experiment [9] was inactive. Moreover, in experiment [6], the concentration at half-maximal activity (AC50) is 28.1 µM (active).

For `COCCOCCOCCOC`, the result in [1], in experiment [2], in experiment [3], in experiment [4], in [5] and in experiment [6] was inactive. Besides, the result in experiment [7], in [8] and in experiment [9] was inactive.

Regarding `CC1=CC(=O)CC(C)(C)C1`, the outcome in experiment [2], in [3], in experiment [4], in [10], in experiment [5] and in [6] was inactive. Besides, the result in [7], in [8] and in experiment [9] was inactive.

`O=c1[nH]c2ccc(S(=O)CCN3CCC(Cc4ccc(F)cc4)CC3)cc2o1` (stereo not drawn): the outcome in experiment [2], in experiment [3], in experiment [10], in experiment [5], in experiment [7] and in experiment [8] was inactive. Also, the outcome in [9] was inactive. Further, the AC50 in experiment [4] was 13.9 µM (active); in experiment [6], 4.49 µM (active).

Take `CCOC(=O)CC(CC(=O)OCC)(OC(C)=O)C(=O)OCC`: the result in experiment [1], in [2], in experiment [3], in experiment [4], in experiment [5] and in experiment [6] was inactive. The result in experiment [7], in experiment [8] and in experiment [9] was inactive.

Regarding `CC(C)(O)c1coc(S(=O)(=O)NC(=O)Nc2c3c(cc4c2CCC4)CCC3)c1`, the result in experiment [1], in experiment [2], in experiment [3], in experiment [4], in experiment [5] and in [6] was inactive. The outcome in experiment [7], in experiment [8] and in experiment [9] was inactive.

Turning to `Nc1cccc(N)c1`, the outcome in experiment [1], in experiment [2], in [3], in experiment [4], in experiment [5] and in [7] was inactive. Further, the outcome in experiment [8] and in experiment [9] was inactive. In addition, the AC50 in experiment [6] is 0.148 µM (active).

Turning to `Cn1cnc([N+](=O)[O-])c1Sc1ncnc2nc[nH]c12`, the outcome in experiment [2], in [3], in experiment [4], in [5], in experiment [6] and in experiment [7] was inactive. Further, the result in experiment [8] and in experiment [9] was inactive. In addition, the half-maximal activity concentration (AC50) in experiment [3] is 15.6 µM (active) and 8.5 µM (active); in experiment [4], 4.26 µM (active); in experiment [6], 19.9 µM (active); in experiment [7], 7.13 µM (active) and 9.58 µM (active).

As for `COC(=O)c1ccccc1O`, the outcome in experiment [2], in experiment [3], in [4], in [10], in [5] and in experiment [6] was inactive. Also, the result in experiment [7], in [8] and in experiment [9] was inactive.

On to `CCCCCCCCO`, for which the outcome in experiment [1], in [2], in [3], in [4], in experiment [5] and in experiment [6] was inactive. In addition, the outcome in [7], in experiment [8] and in [9] was inactive.

Take `COC(=O)CC(=O)OC`: the outcome in experiment [1], in experiment [2], in experiment [3], in experiment [4], in experiment [5] and in [6] was inactive. For the same compound, the result in experiment [7], in experiment [8] and in [9] was inactive.

Turning to `O=C1CCCCCN1`, the outcome in experiment [2], in [3], in experiment [4], in experiment [10], in experiment [5] and in experiment [6] was inactive. Moreover, the outcome in experiment [7], in [8] and in experiment [9] was inactive.

Regarding `C=CC(=C)CCC=C(C)C`, the outcome in [1], in [2], in experiment [3], in experiment [4], in experiment [5] and in experiment [6] was inactive. Further, the result in [7], in experiment [8] and in experiment [9] was inactive.

As for `CC[C@H](C)C(=O)O[C@H]1C[C@@H](C)C=C2C=C[C@H](C)[C@H](CC[C@@H]3C[C@@H](O)CC(=O)O3)[C@H]21`, the outcome in experiment [2] and in experiment [3] was inactive. Moreover, the concentration at half-maximal activity (AC50) in experiment [4] was 29.8 µM (active); in experiment [5] it was 33.8 µM (active); in [6] it was 13.5 µM (active); in experiment [7], 27.6 µM (active); in experiment [8], 32.2 µM (active); in experiment [9] it was 29.9 µM (active).

For the compound `CCCCC(CC)COC(=O)c1ccc(C(=O)OCC(CC)CCCC)cc1` (stereo not drawn), the outcome in experiment [2], in experiment [3], in experiment [4], in experiment [5], in [6] and in [7] was inactive. Moreover, the outcome in [8] and in experiment [9] was inactive.

Regarding `CC[C@H]1OC(=O)[C@H](C)[C@@H](O[C@H]2C[C@@](C)(OC)[C@@H](O)[C@H](C)O2)[C@H](C)[C@@H](O[C@@H]2O[C@H](C)C[C@H](N(C)C)[C@H]2O)[C@](C)(O)C[C@@H](C)C(=O)[C@H](C)[C@@H](O)[C@]1(C)O`, the outcome in experiment [2], in [3], in experiment [4], in experiment [10], in experiment [5] and in experiment [6] was inactive. Besides, the result in [7], in experiment [8] and in experiment [9] was inactive.

For the compound `O=C(NS(=O)(=O)/C=C/c1ccccc1)c1ccc(F)cc1Cl`, the result in experiment [2], in experiment [3], in [4], in experiment [10], in experiment [5] and in [7] was inactive. Also, the outcome in [8] and in experiment [9] was inactive. Moreover, in [6], the AC50 is 12.9 µM (active).

Regarding `CCOCCOCCOCCO`, the outcome in [2], in experiment [3], in experiment [4], in [10], in experiment [5] and in experiment [6] was inactive. Further, the outcome in experiment [7], in [8] and in experiment [9] was inactive.

For `CCCCC(CC)COC(=O)CCCCCCCCC(=O)OCC(CC)CCCC` (stereo not drawn), the result in experiment [2], in experiment [3], in experiment [4], in experiment [5], in [6] and in [7] was inactive. The outcome in experiment [8] and in experiment [9] was inactive.

These data come from PubChem BioAssay (EPA / NIEHS).
